ERK EGF block – EGF-driven ERK pathway inhibition | 130,000 tested, 0.41% active | AID 1454 | Potency, µM (titrated, usually from 11.5 µM), usual class: inhibitors | HEK293-V1b, EGF-stimulated phospho-ERK AlphaScreen; also: nearly all actives have a fitted effect of over 55% in size
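After overnight plating in 1% FBS, HEK293-V1b cells received test compound for half an hour, then a 5 min pulse of EGF (25 nM); ERK phosphorylation in lysates was read by bead-based AlphaScreen.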
GoLoco inh red – RGS12 GoLoco-Gai1 interaction inhibition. Gai1:RGS12 GoLoco peptide FP, rhodamine, 10 min. Potency, µM (top dose mostly 61.6 µM), usual class: inhibitors. 230,000 tested, 0.44% active. AID 880; active = well fitted inhibition curve with a large enough effect, not every such curve was filed as active; inactive = no such curve, though single readings can be large or run the other way; also: nearly all actives have a fitted effect of over 30% in size
CBFb RUNX1 block – blocks binding between human CBF-beta and RUNX1; Q01196+Q13951; AlphaScreen CBFb-His/RUNX1-biotin binding, biochemical; Potency, µM (highest dose often 59.8 µM), hits mostly inhibitors; 230,000 tested, under 10 active; AID 1477
Target sequence (Q01196 whole entry, looked up): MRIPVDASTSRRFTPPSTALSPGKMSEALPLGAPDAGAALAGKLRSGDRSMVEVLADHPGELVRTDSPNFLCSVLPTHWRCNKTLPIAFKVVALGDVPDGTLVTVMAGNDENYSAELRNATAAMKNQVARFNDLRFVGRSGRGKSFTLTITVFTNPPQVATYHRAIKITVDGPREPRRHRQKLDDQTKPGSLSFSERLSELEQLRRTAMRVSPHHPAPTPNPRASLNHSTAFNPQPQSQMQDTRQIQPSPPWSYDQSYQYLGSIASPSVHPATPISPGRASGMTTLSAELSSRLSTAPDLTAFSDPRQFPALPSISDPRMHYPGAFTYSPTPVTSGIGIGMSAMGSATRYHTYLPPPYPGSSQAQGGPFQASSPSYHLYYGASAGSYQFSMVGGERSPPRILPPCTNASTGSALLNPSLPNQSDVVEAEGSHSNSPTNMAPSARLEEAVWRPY
Target sequence (Q13951 whole entry, looked up): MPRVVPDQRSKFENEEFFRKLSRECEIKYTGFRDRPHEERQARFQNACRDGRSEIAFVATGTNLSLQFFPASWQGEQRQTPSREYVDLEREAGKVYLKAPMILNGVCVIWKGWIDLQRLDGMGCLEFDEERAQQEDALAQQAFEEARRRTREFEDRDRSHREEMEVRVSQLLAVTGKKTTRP
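Interaction loss through any mechanism counts as activity. Pre-formed complex of His-CBF-beta and biotin-RUNX1 (30 nM apiece) is incubated with compound 15 min, then with 50 ng nickel and 50 ng streptavidin beads for 90 min before AlphaScreen detection.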
Numbers stand for hits; i = inactive; ? = inconclusive; nt = no result given; [ ] = another dose, or the depositor's remark. Rows were chosen to be rich in hits. Some 0.5% of all compounds tested hit in one or more screens of this group. Unless noted, calls follow the shape of the dose curve; as a rule, active = well fitted curve in the direction sought with a large enough effect; inconclusive = small, poorly fitted or top-dose-only effect, or another doubt; inactive = no such curve, though single readings can be large; an effect the other way counts as inactive or inconclusive.

SMILES | ERK EGF block | GoLoco inh red | CBFb RUNX1 block
CCOC(=O)/C=C/C(=O)OCC(=O)Nc1ccc(OC)c(Cl)c1 | i | i | i
C[N+]1(C2CCC3CCC2C3O)CCCC1 (stereo unspecified) | i | 15.8µM | i
FC(F)(F)C(F)(F)C(F)(F)C(F)(F)C(F)(F)C(F)(F)C(F)(F)C(F)(F)Br | nt | i | nt
COC1=C(Nc2ccccc2)C(=O)c2ccccc2C1=O | 14.1µM | i | i
CCCCC/C=C\C/C=C\C/C=C\CCCCCCC(=O)O[C@H](COCCCCCCCCCCCCCCCC)COP(=O)([O-])OCC[N+](C)(C)C | i | i | i
CC1=NN(c2ccccc2)C(=O)C1N=Nc1ccc(N)cc1 (stereo unspecified) | nt | i | ?
CC(=O)O[C@H]1C[C@@H]2CCC3C(CC[C@@]4(C)[C@H]3C[C@H]([N+]3(C)CCCCC3)[C@@H]4OC(C)=O)[C@@]2(C)C[C@@H]1[N+]1(C)CCCCC1 (stereo partly specified) | i | i | i
COC1=C(Nc2ccc(C)cc2)C(=O)c2ccccc2C1=O | 11.2µM | i | nt
O=C(CCNC(=O)c1ccccc1Cl)Nc1ccc(Br)c(C(F)(F)F)c1 | 28.2µM | i | i
O=c1[nH][nH]c(C(F)(F)F)c1C=Nc1ccccc1 | nt | i | i
CC(=O)OC1C2CCC1C([N+]1(C)CCCCC1)CC2 (stereo unspecified) | i | 14.1µM | i
CC(C)CC(NC(=O)C(COC(C)(C)C)NC(=O)C(Cc1ccc(O)cc1)NC(=O)C(CO)NC(=O)C(Cc1c[nH]c2ccccc12)NC(=O)C(Cc1cnc[nH]1)NC(=O)C1CCC(=O)N1)C(=O)NC(CCCN=C(N)N)C(=O)N1CCCC1C(=O)NNC(N)=O (stereo unspecified) | nt | nt | i
O=c1c(-c2cc(F)cc(F)c2)nc2cnc(N3CCOCC3)nc2n1C[C@H]1CCCO1 | nt | i | nt
O=C(COC(=O)c1ccc(O)cc1)Nc1ccc(N2CCCCC2)cc1 | nt | i | i
O=c1cc(-c2ccc(O)cc2O)oc2ccccc12 | i | i | i
COC(=O)C(C)CCCC(C)CCCC(C)CCCC(C)C (stereo unspecified) | nt | nt | i
COc1ccc(NC(=O)COC(=O)/C=C/C(=O)OCC(=O)Nc2ccc(OC)c(Cl)c2)cc1Cl | i | 8.91µM | i
O=C(Nc1ccc(Cl)c(Cl)c1)c1ccc(Cl)c(Cl)c1 | i | i | i
CC1=C(/C=C/C(=C/C=C/C(C)=C/C(=O)O)c2ccc(C)cc2)C(C)(C)CCC1 | nt | i | i
Cc1cc(O)ccc1N=Cc1c(C(F)(F)F)[nH][nH]c1=O | i | 7.08µM | i
COc1cccc2[nH]c3c(N4CCC(C)CC4)ncnc3c12 | nt | i | i
COc1ccc(-c2nc(-c3ccccc3)oc2Nc2c(C)cccc2C)cc1 | i | i | i
CCCCC#CC1C=CC(Oc2ccc(C(=O)OC)cc2)C(COC(=O)OCC)O1 (stereo unspecified) | nt | nt | i[13.1 µM]
Cc1c(OC(=O)c2ccc([N+](=O)[O-])cc2)c2c(c[n+]1C)COC(C)(C)OC2 | nt | 12.6µM | i
COc1ccc(C2CC(c3ccccc3)Oc3c(C)ccc(C(C)C)c32)cc1 (stereo unspecified) | nt | nt | i
SMILES | ERK EGF block | GoLoco inh red | CBFb RUNX1 block
Oc1ccc2ccccc2c1N=Nc1ccc(F)cc1 | 12.6µM | i | ?
CCn1c(C)[n+](CCOCC[n+]2c(C)n(CC)c3cc(Cl)c(Cl)cc32)c2cc(Cl)c(Cl)cc21 | nt | 7.94µM | i
COc1ccc(-c2ccc(C(C)=O)cc2)cc1C1C2C=CCC(C)C2C(=O)N1Cc1ccccc1 (stereo unspecified) | nt | nt | i
COc1ccc(Nc2cccccc2=O)cc1 | nt | i | i
CCC[N+]1(CC#CC(O)(c2ccccc2)C2CCCCC2)CCCCC1 (stereo unspecified) | i | i | i
CCOC(=O)Cn1c(C)[n+](C)c2cc(Cl)c(Cl)cc21 | i | i | i
COc1cc(OC)c(-c2c3cc(O)c(=O)cc-3oc3cc(O)c(O)cc23)cc1OC | 15.8µM | i | nt
[Cl][In]([Cl])[Cl] | nt | i | i
COc1ccc(-c2nnc3n2N=C(c2c(OC)cccc2OC)CS3)cc1 | nt | nt | i
CC(=O)OCCn1c(C)[n+](CCOC(C)=O)c2cc(Cl)c(Cl)cc21 | i | 12.6µM | i
CO[C@@H]1COC(=O)[C@@H](CCSC)NC(=O)C/C=C\[C@@H](C)COC(=O)CCC[C@H]1C | nt | nt | i[13.1 µM]
O=C(Nc1ccc(Cl)c(Cl)c1)Nc1cc(C(=O)NC2CC2)ccc1Cl | 28.2µM | i | i
COc1ccc(-c2cc(C3C4C=CCCC4(C)C(=O)N3Cc3ccccc3)ccc2F)cc1OC (stereo unspecified) | nt | nt | i
NC(=O)C[N+]1(CC#CC(O)(c2ccccc2)c2ccccc2)CCCC1 | i | 8.91µM | i
CC(=O)Nc1ccn(C2OC(C(COC(C)=O)NC(=O)C(CCCCNC(=O)OCc3ccccc3)NC(=O)OC(C)(C)C)C(OC(C)=O)C2OC(C)=O)c(=O)n1 (stereo unspecified) | nt | nt | i
Cc1ccc(NC2=C(N3CCCCC3)C(=O)c3ccccc3C2=O)cc1 | nt | nt | i
COc1cccc2[nH]c3c(N4CCc5ccccc5C4)ncnc3c12 | 22.4µM | i | i
Cc1cc2oc(=O)cc(-c3ccccc3)c2c(C)c1-c1cccc(N)c1 | nt | i | ?
CO[C@H]1COC(=O)C/C=C\[C@H](C)[C@@H](NS(=O)(=O)c2ccc(C)cc2)COC(=O)CCC[C@@H]1C | nt | nt | i[13.1 µM]
COc1cccc(N2CCN(c3ncnc4c3[nH]c3ccc(F)cc34)CC2C)c1 (stereo unspecified) | nt | i | ?
Cc1c2cc(O)c(=O)cc-2oc2cc(O)c(O)cc12 | i | 7.94µM | nt
COc1cccc(N2CCN(c3ncnc4c3[nH]c3ccccc34)CC2C)c1 (stereo unspecified) | 14.1µM | i | i
CC1=NN(c2ccccc2)C(=O)C1N=Nc1ccccc1 (stereo unspecified) | 11.2µM | i | i
O=C(CCNC(=O)c1ccccc1Cl)Nc1cc(C(F)(F)F)ccc1Cl | i | i | i
COc1cc(OC)cc(C(=O)OCC(=O)Nc2ccc(N3CCCCC3)cc2)c1 | nt | 17.8µM | i
SMILES | ERK EGF block | GoLoco inh red | CBFb RUNX1 block
CS(=O)(=O)c1ccc(CNC(=O)[C@@H]2C[C@H]2[C@@H](NP(=O)(c2ccccc2)c2ccccc2)c2ccccc2)cc1 | i | i | i
COc1ccc2c(c1)[nH]c1c(N3CCSCC3)ncnc12 | 28.2µM | i | i
COC(=O)CN=C1OC(=O)N2C(=O)C3=C4C(C[C@H]5C(=O)N(c6ccccc6)C(=O)[C@H]5[C@H]4[C@@]12Cc1ccccc1)[C@H]1C(=O)N(c2ccccc2)C(=O)[C@H]1[C@H]3C (stereo partly specified) | i | i | i
CNC1CC(N)[C@H](O)[C@@H](O[C@@H]2OC(CO)C3OC4(OC(C(N)CO)C(O)C(O)C4O)O[C@@H]3[C@H]2O)C1O (stereo partly specified) | i | i | nt
Cc1ncc2c(c1OC(=O)c1ccccc1)COC(C)(C)OC2 | nt | i | i
CCn1c(-c2cccnc2Cl)nc2cc(Cl)c(Cl)cc21 | nt | i | i
Oc1[nH]c2ccccc2c1N=Nc1ccc(F)cc1 | i | i | i
COc1ccc2c(c1)[nH]c1c(N3CCN(Cc4ccc5c(c4)OCO5)CC3)ncnc12 | nt | i | i
COc1cc2oc(-c3ccccc3)cc(=O)c2cc1OC | i | i | i

Compound activity deposited in PubChem by National Center for Advancing Translational Sciences (NCATS).
